HCMV antiviral = blocks human cytomegalovirus replication | HFF cells, HCMV-luciferase reporter, 72 h; hits give low values | activity change, negative = inhibition, % at 57.5 µM | 4.5% of 410,000 active | AID 1259415; in the data active means activity change below about -60%; inconclusive means no clear call, values can overlap the other calls; inactive means above about -39%; further: on the % scale 0 is the no-effect control and ±100 the full control effect
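Steps: HFFs plated, 16 h 37C; compounds added; HCMV-luciferase added to MOI 1 PFU/cell; 72 h 37C; OneGlo reagent, 5 min room temperature; luminescence read, normalized to controls.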
Shiga inhibitor = inhibitors of Shiga toxin in Vero cells; Vero cells, Shiga toxin protein synthesis inhibition reporter; inhibition, % at 38.7 µM; 9.2% of 290,000 active; AID 2315; in the data active means inhibition mostly above about 28%, no sharp cut-off; inactive means mostly below about 43%; further: 0% is about no effect
Pf growth 48h = P. falciparum growth inhibition at 48 hours (one generation); P. falciparum luciferase growth in erythrocytes, 48 h; Potency, µM (highest dose often 28.7 µM), for inactives: top-dose activity change, negative = inhibition, actives largely listed as inhibitors; 5.9% of 310,000 active; further: potency means the concentration at half of the fitted maximal effect; on the % scale 0 is the no-effect control and ±100 the full control effect
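First compound was added to culture medium, then infected red cells at 0.1% parasitemia and 2% hematocrit (final). After incubation at 37 C under 5% CO2, luciferase detection reagent was dispensed and light output recorded.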
Pf growth 96h = inhibits malaria parasite growth, 96 h; P. falciparum luciferase reporter growth, 96 h; Potency, µM (top dose mostly 28.7 µM), for inactives: at the highest dose activity change, negative = inhibition, actives largely listed as inhibitors; 6.9% of 320,000 active; AID 504834; further: potency means the concentration at half of the fitted maximal effect; on the % scale 0 is the no-effect control and ±100 the full control effect
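P. falciparum expressing integrated firefly luciferase grown in erythrocytes (2% hematocrit, 0.05% parasitemia final) with compounds for 96 hours at 37 C, 5% CO2. Growth inhibition read as loss of luminescence after adding luciferase detection reagent.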
CHX counter = affects cycloheximide protein synthesis inhibition readout, counter-screen; cell reporter, cycloheximide protein synthesis inhibition counterscreen; max response, %; 12% of 300,000 active; AID 2314; in the data active means max response mostly above about 13%, no sharp cut-off; inactive means mostly below about 14%; further: read at 38.3 µM for the half of the compounds with a filed dose; 0% is about no effect
An asterisk follows results filed as active; ? = inconclusive; · = no result given; + = active, no number; [ ] = another dose, or the depositor's remark. Sampled rows, rich in hits. Any-hit rate of the full collection: about 20%. Unless noted, the call rests on the fitted dose curve; in most records, active means well fitted inhibition curve with a large enough effect; inconclusive means small, poorly fitted or top-dose-only effect, or another doubt; inactive means no such curve, though single readings can be large or run the other way.

SMILES	HCMV antiviral	Shiga inhibitor	Pf growth 48h	Pf growth 96h	CHX counter
CC(C)C[C@H](NC(=O)c1nc[nH]c1C(=O)NCC(=O)OC(C)(C)C)C(=O)OCc1ccccc1	40	-4	?	-98%	-11
CCC(=O)Nc1ccccc1-c1nc2ccccc2n(CC(=O)c2ccc(Cl)cc2)c1=O	73	·	·	·	·
O=C(c1ccc(Br)cc1)N1CCN(CCc2ccncc2)CC1	-20	·	·	·	·
CC(C)C(=O)Nc1ccc(C(=O)c2ccccc2)cc1	23	57*	201%	191%	50*
O=C(CN1CCN(S(=O)(=O)c2ccc(F)cc2)CC1)c1ccc(O)c(O)c1	47	-3	-30%	0%	11
CCOC(=O)c1ccc(Nc2nc(N)c3cc(OC)c(OC)cc3n2)cc1	-25	40	1µM*	-4%	6
Cc1sc2ncnc(NCCc3ccc(S(N)(=O)=O)cc3)c2c1C	-76*	-17	·	?	-2
COc1ccc(NC(=O)CC2C(=O)N(c3ccc(F)cc3)C(=O)N2Cc2ccco2)cc1 (centres undefined)	-20	·	·	·	·
CCOC(=O)N1CCN(C/C(Cl)=C/c2ccccc2)CC1	121	20*	40%	-30%	14*
CCOc1cc(NC(C)=O)ccc1C(=O)OC	·	-7	-1%	-18%	11
COCCN(C)Cc1cn(-c2ccc(F)cc2F)nc1-c1ccccc1C	?	5	-71%	40%	5
CCOC(=O)c1ccc(NC(=S)N2CCSC2c2c(F)cc(F)cc2F)cc1 (centres undefined)	-34	8	?	-20%	7
COc1ccccc1CNC(=O)C1CC(c2ccccc2F)=NO1 (centres undefined)	18	44*	63%	94%	18*
Cc1c(Cl)cccc1NC(=O)CSc1nccn1C	-14	-5	4%	?	1
CCCNC(=O)COC(=O)c1cc(-c2ccc(OC)cc2)nc2ccccc12	12	14	43%	81%	13*
C=CCCC(=O)N1CCC(n2nccc2NC(=O)c2ccc(OC)cc2)CC1	64	33	-7%	12µM*	37*
CCCNC(=S)N1CCC(C(=O)c2ccc3c(c2)OCCO3)CC1	18	29	-1%	-6%	10
COCCCNC(=O)c1cn(Cc2c(F)cccc2Cl)nn1	-90*	-11	-10%	44%	5
CC(=O)N1CCc2cc(S(=O)(=O)CCC(=O)N3CCN(c4ccccc4F)CC3)ccc21	-26	-1	?	?	5
O=Cc1c(N2CCN(CCO)CC2)nc2ccccn2c1=O	-14	-3	0%	10µM*	-2
O=C(Nc1cccc(F)c1)C1CCN(S(=O)(=O)c2ccc3[nH]c4c(c3c2)CCCCC4)CC1	+	·	·	·	·
COCCn1c(C)cc(/C=C(\C#N)C(=O)OCC(=O)N(C)c2c(N)n(Cc3ccccc3)c(=O)[nH]c2=O)c1C	8	·	?	13µM*	·
CCN1CCN(c2ncnc3c2oc2nc(C(C)C)c4c(c23)CCC4)CC1	·	-9	16%	3.3µM*	-4
CC(=O)c1cccc(N(C(=O)c2ccco2)C(C(=O)NC2CCCC2)c2ccncc2)c1 (centres undefined)	-26	-10	6%	-19%	-2
CC(=O)c1ccc(NC(=O)c2onc(C)c2Cl)cc1	82	96*	142%	47%	39*
SMILES	HCMV antiviral	Shiga inhibitor	Pf growth 48h	Pf growth 96h	CHX counter
CCN(CC(=O)Nc1c(F)cccc1F)C(=O)CCCNC(=O)c1ccc(Cl)cc1	-13	·	9%	?	·
CCOC(=O)c1cnc2c(-c3ccc(Cl)cc3)c(C)nn2c1N	17	-10	8%	9.3µM*	10
CC1CC(C)CN(c2ccc(-n3cnnn3)cc2[N+](=O)[O-])C1 (centres undefined)	-39	-7	-6%	54%	-1
CC(=O)N1CCN(S(=O)(=O)c2ccc(S(=O)(=O)N3CCCC(C)C3)cc2)CC1 (centres undefined)	-3	-9	35%	19%	-2
CCCCN(CC(O)COc1cccc(C)c1)CC(O)COc1cccc(C)c1 (centres undefined)	-23	-9	?	1.9µM*	-8
N#CC/C(N)=N/Nc1nc2ccccc2nc1Cc1ccccc1	43	-12	4.7µM*	?	-8
C/C(=N\NC(=O)c1nnn(-c2nonc2N)c1CN1CCCCC1)c1ccccc1O	-37	20	?	16%	-5
COc1ccc(-c2cc3nc(C)c(C)c(N4CCN(C(=O)c5ccoc5)CC4)n3n2)cc1	24	·	·	·	·
Cc1ccc2c(c1)nnn2C1CCN(CC(=O)NNC(=O)c2ccco2)CC1	9	-9	0%	27%	2

High-throughput results: PubChem BioAssay, National Center for Advancing Translational Sciences (NCATS)
